Beta cell apopt: beta cell apoptosis inhibition | INS-1E cytokine-induced death, ATP luminescence, 48 h; percent of positive-control rescue, neutral wells zero | AID 435005 | protection from apoptosis, % (no concentration beside the values) | actives 0.8% (n = 300,000);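 active = Every replicate reaches about 75%, or at least half do and their mean reaches it too, limit read from the data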;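 also: 0% = cytokine-treated negative control wells and 100% = positive control rescue; higher means more ATP so stronger rescue from cytokine killing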
Mdm2 MdmX PPI: inhibitors of human Mdm2/MdmX interaction; actives 3% (n = 330,000); O15151+Q00987; SaOS-2 split-luciferase Mdm2/MdmX complementation, luminescence; inhibition, % at 8 µM; AID 485346;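 active = inhibition of at least 50% at 8 µM in the primary screen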
697 NFkB inh: lowers PMA/ionomycin-induced NF-kB signal in 697 B cells. 697 B-cell NF-kB luciferase reporter, 16 h. AID 435022. actives 0.33% (n = 330,000). inhibition, % at 4 µM; in the data active = inhibition above about 35%
Jurkat NFkB inh: lowers PMA/ionomycin-induced NF-kB signal in Jurkat cells; AID 435003; inhibition, % at 4 µM; PMA/ionomycin-induced NF-kB luciferase reporter, luminescence; actives 0.53% (n = 330,000); in the data active = inhibition above about 50%
CSC inhib: cancer stem cell inhibition; cancer stem cell-like cells viability, luminescence; inhibition, % at 7.5 µM; actives 1.1% (n = 300,000); in the data active = inhibition above about 75%; tested in HMLE shEcad cells
Gli-Sufu antag: blocks Gli-Sufu signaling in a luciferase reporter; Sufu-KO-LIGHT fibroblasts, Gli luciferase reporter luminescence; inhibition, % at 5 µM; actives 0.74% (n = 340,000);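 active = inhibition above about 55%, limit read from the data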;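 also: 0% = DMSO-treated cells and 100% = wells with medium but no cells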
Gli-Sufu confirm: confirmation of Gli-SUFU pathway antagonists | shares compounds with Gli-Sufu antag | Sufu-KO-LIGHT cells, Gli luciferase reporter, luminescence | inhibition, % at 5 µM | actives 40% (n = 2,500);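 active = mean inhibition at 5 µM reaching about 45%, limit read from the data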;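 also: plate controls were DMSO-treated cells for no effect and wells lacking cells for full effect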
Gli cytotox: cytotoxic in Gli-SUFU antagonist counter-screen | shares compounds with Gli-Sufu antag | Sufu-KO-LIGHT cells cytotoxicity, ATP luminescence | cytotoxicity, % at 5 µM | actives 32% (n = 2,500) | AID 651994;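 active = mean cytotoxicity at 5 µM above about 25%, limit read from the data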;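 also: cells exposed to compound overnight for roughly 16 to 18 hours; plate controls were DMSO wells with cells for no effect and medium without cells for full effect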
Wnt3a cs: inhibits Wnt3a reporter, counter-screen for Gli-SUFU antagonists; shares compounds with Gli-Sufu antag; Wnt-LIGHT cells, Wnt3a-driven luciferase reporter, luminescence; inhibition, % at 6.25 µM; actives 20% (n = 2,500);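 active = mean inhibition above about 25%, limit read from the data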
Numbers without * were called inactive; · = no result given; ! = not active in a repeat. Shown are actives, neighbours in structure and some others; about 4.5% of the full set was active somewhere.

SMILES	Beta cell apopt	Mdm2 MdmX PPI	697 NFkB inh	Jurkat NFkB inh	CSC inhib	Gli-Sufu antag	Gli-Sufu confirm	Gli cytotox	Wnt3a cs
CSC1=NCCN1C(=O)Cc1ccc(-c2ccccc2)cc1	-2	1	-10	5	-8	62*	23	13	-94
CC[C@]12C(=O)N(C)C[C@H]([C@@H]3C(=O)N(Cc4ccccc4)C(=O)[C@@H]31)N2C(=O)c1ccc(Br)cc1	·	·	·	·	·	5	·	·	·
Cc1cccc(NC(=O)CSCC(=O)N(C)Cc2c(F)cccc2Cl)c1	-7	14	7	12	0	5	·	·	·
O=C(O)Cc1csc(Nc2cccc(Cl)c2)n1	·	6	3	-8	3	69*	13	20	-31
Cc1ccccc1-n1nc(C(=O)c2cccs2)cc(-c2nc3ccccc3[nH]2)c1=N	34	39	-31	-12	18	59*	35	8	-82
O=C(CSc1nc2sc3c(c2c(=O)n1-c1ccccc1)CCCC3)NCc1ccco1	·	28	-6	-2	·	64*	28	4	-8
COc1cc(C(=O)NC2CCN(C)CC2)ccc1Nc1ncc2c(n1)N(C1CCCC1)CCC(=O)N2C(C)C	·	·	·	·	·	30	·	·	·
Cc1ccc(S(=O)(=O)CCC(=O)N(CCN2CCOCC2)c2nc3ccccc3s2)cc1	·	-18	-31	-59	-5	-37	·	·	·
c1ccc2c(-c3[nH]ncc3CNCCCn3ncc4ccccc43)cccc2c1	33	21	7	8	5	58*	23	8	-10
O=C(Nc1ccc(N2CCCCC2)cc1)c1ccc([N+](=O)[O-])o1	37	34	-51	-17	32	-6	·	·	·
CC(C)[C@H](NC(N)=O)C(=O)Nc1ccc(F)c(Cl)c1	2	1	2	0	-18	53	4	1	-6
Clc1ccc(-c2nnc(CSc3nnc(-c4cccs4)n3Cc3ccccc3)o2)cc1	57	7	-13	30	42	68*	66*	32*	10
CCOC(=O)c1c(C)[nH]c(C)c1S(=O)(=O)N(C)CC(=O)Nc1cc(C)ccc1OC	-1	8	4	1	-4	8	·	·	·
Cc1cc(C)cc(NC(=O)COC(=O)Cn2cnc3c2c(=O)n(C)c(=O)n3C)c1	·	4	-6	-15	·	-1	·	·	·
CC(=O)Nc1cccc(NC(=O)c2ccc(C(=O)Nc3cccc(NC(C)=O)c3)nc2)c1	-6	-13	-37	-29	3	11	·	·	·
O=C(NCCOC(=O)c1ccc(C(=O)OCCNC(=O)c2ccccc2)o1)c1ccccc1	-2	6	-3	-14	-15	54	13	5	4
CC(=O)c1ccc(NC(=O)CSC(C)C)cc1	-3	-46	-24	-31	·	99*	-1	28*	-34
O=C(CCl)N=c1sccn1Cc1cccc2ccccc12	·	·	·	·	·	96*	33	15	-18
COc1ccc(CCc2nnc(CCC(=O)NCc3ccc4ncccc4c3)o2)cc1	2	-21	1	4	-17	8	·	·	·
Cc1cc(C)c(S(=O)(=O)Cc2ccccc2)c(Cl)n1	-3	-19	-7	-17	-5	15	·	·	·
COc1ccc(NC(=O)c2ccc(CNc3c(NC4CCCCC4)c(=O)c3=O)cc2)cc1OC	-5	1	15	5	-13	59*!	10	-6	-4
C=CCn1c(O)c(N=NC(=S)Nc2ccccc2C)c2cc(S(=O)(=O)N3CCOCC3)ccc21	55	39	12	15	31	52	48*	32*	-49
CCCc1c(C(=O)N/N=C(/C)c2ccncc2)nnn1-c1nonc1N	-1	-1	19	27	-20	8	·	·	·
COc1cccc2sc(=NC(=O)CS(=O)(=O)c3ccc(Cl)cc3)n(C)c12	·	-3	-34	40	-8	73*	79*	29*	40*
O=C(NC(NNc1ccc([N+](=O)[O-])cc1)(C(F)(F)F)C(F)(F)F)c1ccccc1Cl	1	-6	0	8	9	-1	·	·	·
SMILES	Beta cell apopt	Mdm2 MdmX PPI	697 NFkB inh	Jurkat NFkB inh	CSC inhib	Gli-Sufu antag	Gli-Sufu confirm	Gli cytotox	Wnt3a cs
CC(=O)N1c2ccc(S(=O)(=O)N3CCC(C(=O)N4CCN(c5ccc(Cl)cc5)CC4)CC3)cc2CC1C (stereo not given)	38	34	7	30	2	76*	74*	35*	-7
O=C(/C=C/c1cccnc1)c1ccc([N+](=O)[O-])cc1	-5	36	17	2	7	-22	·	·	·
O=C(C1CCCN1S(=O)(=O)c1cccc2nsnc12)N1CCN(c2ccc(F)cc2)CC1 (stereo not given)	·	22	-4	-1	·	58*	20	-10	-25
Cc1sc2ncnc(N3CCN(S(=O)(=O)c4ccc(C(C)(C)C)cc4)CC3)c2c1C	124*	33	0	-4	6	55	61*	25*	16
COCCNc1nc2c(c(=O)n(C)c(=O)n2C)n1Cc1cccc(C(F)(F)F)c1	87*	7	-10	12	·	68*	71*	29*	28*
Cc1nc2ccccc2cc1OCc1ccc(Cl)cc1	109*	-9	-17	24	·	53	50*	37*	4
COc1ccc2[nH]c(=O)c(CN(Cc3ccco3)C(=O)c3ccccc3)cc2c1	0	11	6	8	-15	95*	26	3	-15
CCN(CC)CCN1C(=O)C2C(C(=O)Nc3cc(C)cc(C)c3)C3C=CC2(O3)C1C(=O)NC1CCCCC1 (stereo not given)	-4	-8	-3	18	-47	64*	12	1	-6
Cc1cc(C(=O)CN2C(=O)C(=O)N(CC(C)C)C2=O)c(C)n1C1CC1	-1	-39	-3	-4	·	-15	·	·	·
CCN1C(=O)/C(=C2/Sc3ccc(OC)cc3N2C)SC1=Nc1ccc(OC)cc1	-2	-1	-20	-9	-5	5	·	·	·
N#C/C(N)=C(/C#N)N=Cc1cccc(Cl)c1	-8	21	8	-3	3	4	·	·	·
COc1ccccc1OCC(=O)/C=C1/N(C)c2ccccc2C1(C)C	26	15	-1	17	9	14	·	·	·
O=C(COC(=O)c1cnccn1)c1cccc([N+](=O)[O-])c1	-6	7	8	15	-6	50	19	16	0
CCOc1ccc(NC(=S)NC23CC4CC(CC(C4)C2)C3)cc1	-5	32	-8	-16	-2	-9	·	·	·

Assay outcomes from PubChem BioAssay.
